Source: PubChem BioAssay
A number with no mark means an inactive call. No rule for the calls is given here.

The molecules below were run against Pantothenate synthetase (Mycobacterium tuberculosis (strain ATCC 25618 / H37Rv)) (UniProt P9WIL5) (assay: Coupled enzyme confirmation of inhibitors against recombinant Mtb PanC (AID 375;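 also: 0% = full reaction with vehicle and 100% = no enzyme background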)). Conditions: coupled enzyme assay; at 10 µM, hits give high values.
Pantothenate synthetase (Mycobacterium tuberculosis (strain ATCC 25618 / H37Rv)), sequence (P9WIL5 whole entry, looked up): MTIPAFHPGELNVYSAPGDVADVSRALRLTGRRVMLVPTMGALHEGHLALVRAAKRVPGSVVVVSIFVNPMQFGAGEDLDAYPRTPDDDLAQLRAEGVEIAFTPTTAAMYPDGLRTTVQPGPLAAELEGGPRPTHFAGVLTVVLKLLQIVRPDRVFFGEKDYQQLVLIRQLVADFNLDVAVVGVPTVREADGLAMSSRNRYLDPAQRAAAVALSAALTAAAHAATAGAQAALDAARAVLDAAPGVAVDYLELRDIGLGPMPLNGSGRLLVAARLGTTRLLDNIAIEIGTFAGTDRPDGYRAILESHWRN

**Q.** For COC(=O)CNC(=O)COC(=O)c1cc(Cl)cc(Cl)c1N, which inhibition is on record?
**A.** 0%

**Q.** Cn1c(=O)c2c(-c3ccncc3)c3c(nc2n(C)c1=O)-c1ccccc1C3=O was tested. Which inhibition did it give?
**A.** 0%

**Q.** For Nc1c(C(=O)NCc2ccco2)nnn1Cc1ccccc1, which inhibition is on record?
**A.** 2%

**Q.** How did the inhibition turn out when N#Cc1ccccc1Cn1c(=O)n(Cc2ccc(C(=O)NCc3ccco3)cc2)c(=O)c2ccccc21 was run?
**A.** 0%

**Q.** For C/C(=N\O)C(C)/[N+]([O-])=C/c1nc(C)c(C)n1O (stereo not given), which inhibition is on record?
**A.** 0%

**Q.** With Cc1ccc(S(=O)(=O)NC(C(=O)OCC(=O)NC2CCS(=O)(=O)C2)C(C)C)cc1 (stereo not given) as the molecule, how does the inhibition read?
**A.** 0%

**Q.** For CCC(C)NC(=O)c1cn(CC)c2ccc(S(=O)(=O)N(C)C)cc2c1=O (stereo not given), which inhibition is on record?
**A.** 0%

**Q.** For COC(=O)c1ccc(CSc2nnc(-c3ccncc3)o2)o1, which inhibition is on record?
**A.** 0%

**Q.** How did the inhibition turn out when CC(=O)Nc1ccccc1-c1nc2ccc(C(=O)N3CCN(c4ccccc4)CC3)cc2[nH]c1=O was run?
**A.** 7%

**Q.** How did the inhibition turn out when CCOC(=O)CSc1nnc(-c2ccc(S(=O)(=O)N3CCOCC3)cc2)n1-c1ccccc1 was run?
**A.** 3%

**Q.** O=C(NC1CCCCCCC1)C1CCN(c2nc3ccccc3o2)CC1 was tested. Which inhibition did it give?
**A.** 3%

**Q.** With COC(=O)Cn1c2c(c3cc(C)ccc31)CCCC2 as the molecule, how does the inhibition read?
**A.** 1%

**Q.** With Brc1ccc(-c2cn3cccnc3n2)cc1 as the molecule, how does the inhibition read?
**A.** 0%

**Q.** How did the inhibition turn out when CCOC(=O)c1cnc(-n2nc(C)cc2C)nc1NC(C)c1ccccc1 (stereo not given) was run?
**A.** 0%

**Q.** With Cn1c(=O)oc2cc(S(=O)(=O)N3CCN(c4ccccn4)CC3)ccc21 as the molecule, how does the inhibition read?
**A.** 0%

**Q.** How did the inhibition turn out when Fc1ccc(-c2cnc[nH]2)cc1 was run?
**A.** 0%

**Q.** How did the inhibition turn out when COC(=O)c1sc(NC(=O)c2ccoc2C)nc1C was run?
**A.** 0%

**Q.** How did the inhibition turn out when Cc1ccc(C)c(C(=O)NC2CC(C)(C)NC(C)(C)C2)c1 was run?
**A.** 0%

**Q.** O=C(Oc1cccc2cccnc12)c1cccc(-n2cnnn2)c1 was tested. Which inhibition did it give?
**A.** 0%

**Q.** For O=C1c2ccccc2S(=O)(=O)N1Cc1nnc(-c2ccccc2Br)o1, which inhibition is on record?
**A.** 0%

**Q.** How did the inhibition turn out when Cc1ccc(-c2nnc3c4ccccc4c(C)nn23)cc1NC(=O)c1ccco1 was run?
**A.** 0%

**Q.** How did the inhibition turn out when O=C(NC1CCCCC1)c1cc2nc(-c3ccco3)cc(C(F)(F)F)n2n1 was run?
**A.** 0%

**Q.** With CC(CN1CCCCC1)OC(=O)c1ccc(Cl)cc1Cl (stereo not given) as the molecule, how does the inhibition read?
**A.** 0%

**Q.** For O=C(NCCCN1CCCC1=O)c1cncc(Br)c1, which inhibition is on record?
**A.** 0%

**Q.** For O=C(O)c1cc2cc(F)ccc2[nH]1, which inhibition is on record?
**A.** 2%

**Q.** Which inhibition does the source give for O=C(Nc1ccccc1)N(O)c1ccc(Cl)cc1 here?
**A.** 4%

**Q.** With COc1ccc2c(c1OC)C(=O)OC2CC(=O)c1ccc(O)cc1 (stereo not given) as the molecule, how does the inhibition read?
**A.** 0%

**Q.** Which inhibition does the source give for CCN1C(=O)/C(=C2\C=Cc3ccccc3N2CC)OC1=S here?
**A.** 11%

**Q.** For Cn1c(SCC(=O)O)nnc1C1CCCCC1, which inhibition is on record?
**A.** 1%

**Q.** How did the inhibition turn out when COCCNc1nc(C(C)(C)C)nc2c1nnn2Cc1ccccc1Cl was run?
**A.** 0%

**Q.** How did the inhibition turn out when Cc1cccc(NC(=O)c2ccc3ccccc3n2)n1 was run?
**A.** 0%

**Q.** How did the inhibition turn out when CCN(CC)S(=O)(=O)c1ccc(Cl)c(C(=O)OC)c1 was run?
**A.** 8%

**Q.** With CCC(Sc1nc2n[nH]c(C)c2c(=N)n1-c1cc(Cl)ccc1C)C(=O)N1CCOCC1 (stereo not given) as the molecule, how does the inhibition read?
**A.** 0%

**Q.** Which inhibition does the source give for CN(Cc1ccccc1)C(=O)CNC(=O)Cn1cnc2ccccc2c1=O here?
**A.** 0%

**Q.** With Cc1cc(C)cc(N2C(=O)C3C4C=CC(C4)C3C2=O)c1 (stereo not given) as the molecule, how does the inhibition read?
**A.** 0%

**Q.** For CC(=O)c1n[nH]nc1NC(=O)c1ccccc1, which inhibition is on record?
**A.** 0%

**Q.** For COc1cc(Br)cc(/C=N/c2ncn[nH]2)c1O, which inhibition is on record?
**A.** 5%

**Q.** How did the inhibition turn out when COc1ccc(-c2cc3nc4n(c(=O)c3s2)CCC4)cc1 was run?
**A.** 8%

**Q.** CCOC(=O)N1CCN(S(=O)(=O)c2ccc(OCC)c(C)c2)CC1 was tested. Which inhibition did it give?
**A.** 0%

**Q.** CCCn1c(=N)n(CCOc2ccc(OC)cc2)c2ccccc21 was tested. Which inhibition did it give?
**A.** 0%
